Data on 18 compounds can be found in PubChem BioAssay.

For part of these data: Results with a measured potency or affinity are listed apart. Active and inactive are the calls of the source. Unless noted, the rule behind the calls is not given here.

The nature of assay [1]: antimalarial activity against Dd2 strain (AID 2302;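 active = growth inhibition above 50% at the single 2 µM test dose, taken to imply half-maximal potency below 2 µM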;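 note: 0% = DMSO untreated growth and 100% = chloroquine plus artemisinin killed control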). The conditions noted are these: P. falciparum Dd2 in RBCs, LDH growth readout, 72 h; at 2 µM; stronger effect = higher value.
Assay [2] can be described thus: human hepatoma cell viability loss – ATP luminescence, cytotoxicity control for P. falciparum antimalarial project, primary screen (AID 2303;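 active = inhibition above 50%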;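 note: 0% = DMSO wells and 100% = digitonin-killed cells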). The note with it: HepG2 viability, 24-48 h, at 10 µM, stronger effect = higher value.
In assay [3] the target is L-lactate dehydrogenase (Plasmodium falciparum (isolate CDC / Honduras)) (UniProt Q27743). The assay can be described thus: PfLDH activity inhibition – cell lysate, 3D7 strain, counter-screen for P. falciparum growth inhibition project (AID 2304).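 Note: 0% = vehicle and 100% = reference inhibitor.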 The note with it: P. falciparum 3D7 crude extract, LDH APAD/NBT absorbance; at 2 µM; stronger effect = higher value. (A counterscreen serves to expose hits that act by an unwanted route or on another target.)

Assay [4] in a line: inhibition of 3D7 malaria parasite growth – strain 3D7 (AID 2306).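 Note: 0% = DMSO wells and 100% = chloroquine plus artemisinin control wells.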 The conditions noted are these: P. falciparum 3D7 erythrocytic growth, LDH absorbance, 72 h; at 2 µM; stronger effect = higher value.
The target of assay [5] is Protein kinase 7 (PK7), Plasmodium falciparum 3D7 (PF3D7_0213400) (UniProt Q7YTF7). The assay can be described thus: inhibition of Plasmodium PK7 catalytic activity – biochemical, TCAMS antimalarial set, Kinase-Glo luminescence (AID 1159587). The conditions noted are these: recombinant PfPK7, Kinase-Glo ATP depletion luminescence. In general terms: Kinase-Glo reads ATP consumption through a luciferase reaction.

Assay [6] addresses Calcium-dependent protein kinase 4 (Plasmodium falciparum (isolate 3D7)) (UniProt Q8IBS5). In words: PfCDPK4 kinase inhibitors, biochemical, TCAMS library (AID 1159588; cut-off not given, nearly all actives have IC50 up to about 0.91 µM). The note with it: recombinant PfCDPK4, Kinase-Glo ATP depletion luminescence.
Assay [7] deals with Plasmodium falciparum protein kinase 6 (PK6, PF3D7_1337100) (UniProt Q8IDW1). The assay can be described thus: PfPK6 kinase inhibitors, biochemical, TCAMS library (AID 1159586). The conditions noted are these: recombinant PfPK6, Kinase-Glo ATP depletion luminescence.
Assay [8] in a line: viability loss with induced miR-34 in A549 – imaging, A549 dox-inducible miR-34, nuclei and caspase counts, primary screen (AID 1347080;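 active = compounds whose cell count with miR-34 switched on is under 0.7 times the count with it off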). The conditions noted are these: A549 miR-34 inducible, Hoechst nuclei count, 48 h.
The nature of assay [9]: blockers of cellular phospholipid synthesis – cell-based, LOPAC library, screen 4, primary screen (AID 1347384). The conditions noted are these: animal cells, phospholipid biosynthesis inhibition screen; at 10 µM.
A short description of assay [10]: galactose survival enhancers in mitochondrial complex I cybrids – cell-based, galactose medium, ATP luminescence, primary screen (AID 1645843;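 active = z-score of at least 1.8 in each of two replicates, scored against plate mean and spread of sample wells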;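 note: positive z means more ATP and so rescue of galactose-driven cybrid death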). The note with it: complex I mutant cybrid cells, 72 h, stronger effect = higher value.
A further assay deals with F380Y. The assay can be described thus: BK channel mutant inhibitors and activators – cell-based, U2OS BacMam, thallium flux, beta subunits, selectivity assay, profiling panel (AID 1259406;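 active = thallium flux through the channel raised or lowered by more than 3 SD from vehicle-only wells, actives on both sides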;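 note: initial slope of Thallos dye fluorescence rise after thallium is added; log ratio against the mean of 0.3% DMSO vehicle wells on the same plate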). The conditions noted are these: U2OS BacMam BK variants, at 30 µM.
The subject of the next assay is F380Y/beta1. The assay is described as above. The conditions noted are these: U2OS BacMam BK variants, at 30 µM.
For a further assay, the system named is F380Y/beta2Delta. Described as above. The note with it: U2OS BacMam BK variants, at 30 µM.
For the next assay, the system named is F380Y/beta4. Described as above. The conditions noted are these: U2OS BacMam BK variants, at 30 µM.
Assay [11] concerns the target Calcium-activated potassium channel subunit alpha-1 (Homo sapiens) + Leucine-rich repeat-containing protein 26 (Homo sapiens) (UniProt Q12791+Q2I0M4). The description is as above. The note with it: U2OS BacMam BK variants, F380Y/Slo1WT/gamma1, at 30 µM.
The test system of another assay is R275C. The description is as above. The conditions noted are these: U2OS BacMam BK variants, at 30 µM.
Another assay concerns R275C/beta1. Described as above. The note with it: U2OS BacMam BK variants, at 30 µM.
A further assay relates to R275C/beta2Delta. The description is as above. The conditions noted are these: U2OS BacMam BK variants, at 30 µM.
The next assay concerns R275C/beta4. The assay is described as above. The conditions noted are these: U2OS BacMam BK variants, at 30 µM.
For a further assay, the system named is R275C/Slo1WT/beta2. The description is as above. The note with it: U2OS BacMam BK variants, at 30 µM.

Sequence of Calcium-dependent protein kinase 4 (Plasmodium falciparum (isolate 3D7)) (Q8IBS5 whole entry, looked up): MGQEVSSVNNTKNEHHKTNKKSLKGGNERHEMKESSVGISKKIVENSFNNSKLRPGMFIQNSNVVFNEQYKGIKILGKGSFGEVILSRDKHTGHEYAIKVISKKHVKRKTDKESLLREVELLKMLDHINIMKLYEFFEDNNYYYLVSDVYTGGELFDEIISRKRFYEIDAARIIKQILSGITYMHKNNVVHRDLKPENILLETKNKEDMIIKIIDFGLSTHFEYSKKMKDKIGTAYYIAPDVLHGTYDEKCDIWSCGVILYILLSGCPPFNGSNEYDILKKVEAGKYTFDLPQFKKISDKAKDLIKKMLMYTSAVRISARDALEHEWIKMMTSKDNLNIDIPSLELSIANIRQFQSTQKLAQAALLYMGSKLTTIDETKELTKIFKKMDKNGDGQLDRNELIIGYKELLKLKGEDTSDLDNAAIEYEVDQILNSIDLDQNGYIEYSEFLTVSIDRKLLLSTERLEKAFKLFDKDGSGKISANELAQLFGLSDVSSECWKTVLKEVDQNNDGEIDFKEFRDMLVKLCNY
Sequence of Calcium-activated potassium channel subunit alpha-1 (Homo sapiens) + Leucine-rich repeat-containing protein 26 (Homo sapiens) (Q2I0M4 whole entry, looked up, one chain of several): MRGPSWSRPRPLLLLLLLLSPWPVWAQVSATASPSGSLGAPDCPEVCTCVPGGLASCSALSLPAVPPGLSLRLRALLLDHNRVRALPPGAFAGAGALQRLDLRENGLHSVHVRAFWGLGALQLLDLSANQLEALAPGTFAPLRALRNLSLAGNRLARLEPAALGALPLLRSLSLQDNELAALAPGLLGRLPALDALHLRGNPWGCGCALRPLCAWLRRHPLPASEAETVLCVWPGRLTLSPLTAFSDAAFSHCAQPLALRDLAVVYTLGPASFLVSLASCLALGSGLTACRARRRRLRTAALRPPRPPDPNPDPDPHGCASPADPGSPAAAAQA
Sequence of Protein kinase 7 (PK7), Plasmodium falciparum 3D7 (PF3D7_0213400) (Q7YTF7 1-343): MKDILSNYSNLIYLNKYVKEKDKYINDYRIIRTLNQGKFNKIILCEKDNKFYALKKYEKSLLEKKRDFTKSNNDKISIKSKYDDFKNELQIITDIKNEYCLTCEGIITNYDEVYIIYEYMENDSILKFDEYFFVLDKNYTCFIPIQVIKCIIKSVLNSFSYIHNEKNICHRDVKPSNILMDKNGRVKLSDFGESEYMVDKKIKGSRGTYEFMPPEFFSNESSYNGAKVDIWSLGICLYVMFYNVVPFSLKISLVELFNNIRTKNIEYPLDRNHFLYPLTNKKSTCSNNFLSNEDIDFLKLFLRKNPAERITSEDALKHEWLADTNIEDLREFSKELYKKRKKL
Sequence of Plasmodium falciparum protein kinase 6 (PK6, PF3D7_1337100) (Q8IDW1 1-305): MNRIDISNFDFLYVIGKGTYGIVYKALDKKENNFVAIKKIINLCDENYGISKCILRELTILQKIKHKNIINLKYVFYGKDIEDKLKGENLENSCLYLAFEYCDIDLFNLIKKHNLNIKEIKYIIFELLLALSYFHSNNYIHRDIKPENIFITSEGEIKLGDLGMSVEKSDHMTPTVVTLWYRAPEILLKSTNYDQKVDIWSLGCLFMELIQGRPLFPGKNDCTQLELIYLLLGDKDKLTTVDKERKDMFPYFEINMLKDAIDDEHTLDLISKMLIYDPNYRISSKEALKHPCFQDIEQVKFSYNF
Sequence of L-lactate dehydrogenase (Plasmodium falciparum (isolate CDC / Honduras)) (Q27743 whole entry, looked up): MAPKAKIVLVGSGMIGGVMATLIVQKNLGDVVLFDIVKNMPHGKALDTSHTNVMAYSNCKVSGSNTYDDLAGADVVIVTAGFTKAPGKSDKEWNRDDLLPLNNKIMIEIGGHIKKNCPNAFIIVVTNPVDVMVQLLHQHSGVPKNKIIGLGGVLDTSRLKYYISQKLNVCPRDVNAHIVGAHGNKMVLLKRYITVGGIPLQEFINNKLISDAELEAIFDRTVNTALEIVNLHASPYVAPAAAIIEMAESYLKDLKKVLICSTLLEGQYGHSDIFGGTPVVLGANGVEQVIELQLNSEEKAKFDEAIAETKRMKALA

`COc1ccc(Nc2ncc(OC)c(Nc3ccccc3C(N)=O)n2)cc1N1CCN(C)CC1`: the growth inhibition is 96% (active) in [1] and 100% (active) in [4]. For the same compound, the inhibition (as a rule, the relative decrease from the control value, in per cent) is 63% (active) in assay [2] and 0% (inactive) in assay [3]. The result in [5] and in assay [6] was inactive.

Take `CC(C)(CN)c1cc(-c2ccc(Cl)c(O)c2)c(-c2ccncc2)o1`: the growth inhibition in [1] is 97% (active); in assay [4] it was 92% (active). For the same compound, the inhibition in [2] was 44% (inactive); in assay [3], 7% (inactive). For the same compound, the outcome in assay [7] and in assay [5] was inactive.

Regarding `COc1ccc(Nc2ncc(C#N)c(Nc3ccccc3C(N)=O)n2)cc1N1CCN(C)CC1`, the growth inhibition in assay [1] is 97% (active); in assay [4], 93% (active). For the same compound, the inhibition in [2] was 56% (active); in assay [3] it was -1% (inactive). In addition, the outcome in assay [5] and in assay [6] was inactive.

As to `CCn1c(-c2nonc2N)nc2c(-c3cccc(Cl)c3)ncc(OCCCNCc3cnc(C)nc3N)c21`, the figures for the growth inhibition in [1] and in assay [4] were 48% (inactive) and 93% (active), respectively. Also, the inhibition in assay [2] is 21% (inactive); in assay [3] it was 3% (inactive). Also, the outcome in assay [7] and in [5] was inactive.

Take `NC[C@H](CC1CCCCC1)NC(=O)c1ccc(-c2ccnc3[nH]ccc23)s1`: the growth inhibition is 4% (inactive) in assay [1] and 98% (active) in assay [4]. Also, the inhibition in assay [2] was 39% (inactive); in assay [3], 5% (inactive). In addition, the result in assay [7] and in assay [5] was inactive.

Take `NCC(NC(=O)c1ccc(-c2c[nH]c3ncccc23)s1)c1ccccc1` (stereo not drawn): the growth inhibition was 87% (active) in assay [1] and 95% (active) in [4]. The inhibition is 52% (active) in [2] and 0% (inactive) in [3]. Moreover, the result in assay [7] and in assay [5] was inactive.

In the case of `Cn1c(=O)c(-c2c(Cl)cccc2Cl)cc2cnc(Nc3ccc(N4CCOCC4)cc3)nc21`, the figures for the growth inhibition in [1] and in assay [4] were 97% (active) and 98% (active), respectively. Also, the inhibition in assay [2] was 64% (active); in [3], 4% (inactive). The result in assay [5], in [6] and in assay [9] was inactive. The fold change in [8] (stronger effect = lower value, cell number ratio, induced over uninduced) is 1.06 (inactive); in assay [8] (measured here: relative caspase fold change +Dox/-Dox) it was 1.37. Besides, the cell count was 814 in assay [8] (measured here: total cells with miR-34 induction, stronger effect = lower value) and 768 in assay [8] (measured here: total cells without miR-34 induction). Moreover, the z-score in [10] was -1.38 (inactive).

Regarding `NS(=O)(=O)c1cccc(Nc2nccc(-c3c(-c4cccc(NC(=O)c5c(F)cccc5F)c4)nn4ccccc34)n2)c1`, the growth inhibition in [1] was 97% (active); in assay [4], 98% (active). In addition, the inhibition in assay [2] is 81% (active); in assay [3], 2% (inactive). In addition, the outcome in assay [7] and in assay [5] was inactive.

Regarding `CCn1c(-c2nonc2N)nc2c(-c3cccc(NC(=O)Nc4ccccc4OC)c3)ncc(OCCCN)c21`, the growth inhibition in [1] was 58% (active); in assay [4], 92% (active). Further, the inhibition in assay [2] was 84% (active); in assay [3], -2% (inactive). For the same compound, the result in [7] and in [5] was inactive.

Take `COc1ccc(Nc2ncc(Cl)c(Nc3cccnc3C(N)=O)n2)cc1N1CCN(C)CC1`: the growth inhibition in assay [1] was 97% (active); in [4], 95% (active). Also, the inhibition in assay [2] is 77% (active); in assay [3], 6% (inactive). The result in assay [5] and in assay [6] was inactive.

Turning to `Cc1cccc(Nc2nc(N[C@@H]3CCCNC3)nc3cc[nH]c(=O)c23)c1`, the values for the growth inhibition in assay [1] and in assay [4] were 98% (active) and 99% (active), respectively. Moreover, the inhibition in [2] is 55% (active); in assay [3], 1% (inactive). For the same compound, the result in assay [7] and in assay [5] was inactive.

On to `Cn1cnc([N+](=O)[O-])c1Sc1cccs1`, for which the log fold change Tl+ flux in the assay with F380Y was 0.0486 (inactive); in the assay with F380Y/beta1 it was 0.0187 (inactive); with F380Y/beta2Delta, 0.0459 (inactive); with F380Y/beta4 it was 0.0453 (inactive); in assay [11], 0.029 (inactive); in the assay on R275C it was 0.00916 (inactive). Moreover, the log fold change Tl+ flux was 0.0118 (inactive) in the assay on R275C/beta1, 0.0288 (inactive) in the assay on R275C/beta2Delta, 0.0285 (inactive) in the assay on R275C/beta4 and 0.0293 (inactive) with R275C/Slo1WT/beta2.

For the compound `O=C(Nc1cccc(-c2nn3ccccc3c2-c2ccnc(Nc3ccc(NCCCN4CCOCC4)c(F)c3)n2)c1)c1c(F)cccc1F`, the growth inhibition in assay [1] is 97% (active); in assay [4] it was 100% (active). Further, the results for the inhibition in assay [2] and in [3] were 86% (active) and 0% (inactive), respectively. Further, the outcome in assay [5] was inactive.

Regarding `O=c1n(-c2ccccc2)c(=O)n2n1C1CCC2C1`, the log fold change Tl+ flux with F380Y is -0.0367 (inactive); in the assay with F380Y/beta1 it was -0.0272 (inactive); in the assay on F380Y/beta2Delta, -0.00637 (inactive); with F380Y/beta4, 0.0475 (inactive); in [11], -0.00381 (inactive); in the assay with R275C it was 0.0483 (inactive). In addition, the log fold change Tl+ flux was 0.0201 (inactive) in the assay with R275C/beta1, 0.00605 (inactive) in the assay on R275C/beta2Delta, -0.0283 (inactive) in the assay with R275C/beta4 and 0.0498 (inactive) in the assay with R275C/Slo1WT/beta2.

As to `CS(=O)(=O)Cc1ccc(Nc2nccc(-c3c(-c4cccc(NC(=O)C5CCCCC5)c4)nn4ncccc34)n2)cc1`, the growth inhibition is 99% (active) in assay [1] and 98% (active) in assay [4]. Moreover, the inhibition was 31% (inactive) in assay [2] and 0% (inactive) in assay [3]. For the same compound, the outcome in [5] was inactive.

Take `CC(=O)Nc1cccc(Nc2nccc(-c3c(-c4cccc(NC(=O)c5c(F)cccc5F)c4)nn4ncccc34)n2)c1`: the results for the growth inhibition in assay [1] and in assay [4] were 51% (active) and 96% (active), respectively. Further, the inhibition in assay [2] was 83% (active); in assay [3], 5% (inactive). In addition, the result in [5] was inactive.

On to `CNC(=O)c1ccccc1Nc1nc(Nc2ccc(N3CCN(C)CC3)nc2)ncc1C`, for which the growth inhibition is 50% (active) in [1] and 92% (active) in assay [4]. The inhibition in assay [2] was 75% (active); in assay [3], 4% (inactive). Also, the outcome in [5] and in [6] was inactive.

For the compound `COC(=O)c1cc(S(=O)(=O)N(Cc2ccc(OC)cc2)Cc2cccn2C)oc1C`, the log fold change Tl+ flux in the assay on F380Y is -0.118 (active); in the assay with F380Y/beta1, -0.0838 (active); with F380Y/beta2Delta it was -0.0509 (inactive); in the assay with F380Y/beta4 it was -0.483 (active); in assay [11], -0.414 (active); in the assay with R275C it was -0.56 (active). Moreover, the log fold change Tl+ flux in the assay with R275C/beta1 was -0.496 (active); in the assay on R275C/beta2Delta it was -0.122 (active); with R275C/beta4, -0.289 (active); in the assay on R275C/Slo1WT/beta2, -0.135 (active).
